According to PubChem BioAssay (NCATS):
Results filed as inconclusive are left out. A call without a number means that no potency is given here. Active and inactive are the calls of the source. The call rests on the fitted dose curve; in most records, active means well fitted inhibition curve with a large enough effect; inconclusive means small, poorly fitted or top-dose-only effect; inactive means no such curve, though single readings can be large or run the other way.

Target: Retinaldehyde dehydrogenase 3 (Homo sapiens) (UniProt P47895)
Assay: qHTS for Inhibitors of the Aldehyde Dehydrogenase Family (ALDH1A3) Confirmatory screens (AID 2061311); further: nearly all actives have a fitted effect of over 60% in size
Settings: ALDH inhibition qHTS; series mostly up to 46 µM
Potency means the concentration at half of the fitted maximal effect.

Structure (SMILES)	Potency
O=C(NCc1ccccc1)C1CCN(c2nc(-c3ccc(Br)cc3)cs2)CC1	inactive
N#Cc1cccc(C#N)c1-c1nc2c3ccccc3c3cc(Cl)ccc3c2[nH]1	5.65 µM (active)
Oc1ccc(COc2cccc3ccccc23)c2cccnc12	10.1 µM (active)
Oc1ccccc1C1Nc2cccc3cccc(c23)N1	12.7 µM (active)
CCOC(=O)C1CCN(c2ncc(-c3ccc4c(c3)OCCCO4)s2)CC1	10.1 µM (active)
c1cc2c(cc1CNc1ccc(N3CCOCC3)cc1)OCO2	6.34 µM (active)

Target: Retinal dehydrogenase 2 (Homo sapiens) (UniProt O94788)
Assay: qHTS for Inhibitors of the Aldehyde Dehydrogenase Family (ALDH1A2) Confirmation screens (AID 2061314); further: nearly all actives have a fitted effect of over 65% in size
Settings: ALDH1A2 enzyme inhibition qHTS confirmation; series mostly up to 45.9 µM

Structure (SMILES)	Potency
NC(=O)C1CCN(c2ncc(-c3ccc4c(c3)OC(F)(F)O4)s2)CC1	inactive
COc1cccc(-c2nc(-c3ccc(C(=O)O)cc3)no2)c1	inactive
COc1cccc(C2c3c(ncn(-c4ccccc4-c4ccccc4)c3=N)Oc3ccc4ccccc4c32)c1 (configuration not stated)	7.98 µM (active)
CC(=O)NC(C)c1cc(F)c2cccnc2c1O (configuration not stated)	10.1 µM (active)
Cc1cnc(-c2ccccc2CO)nc1NCC1CCN(c2cccnc2)CC1	11.3 µM (active)
Cc1ccccc1Nc1nc(C#N)nc(NC2CCCC2)n1	12.7 µM (active)
Cc1ccc(S(=O)(=O)Nc2cc(F)ccc2C(=O)Nc2nc(-c3ccccc3)cs2)cc1	5.04 µM (active)
Cc1ccc(CNc2ccc(N3CCCCC3)cc2)cc1	28.3 µM (active)
Cc1ccsc1CN(C)c1ncnc2ccc(-c3ccoc3)cc12	11.3 µM (active)
Cc1ccc(CNc2ncnc3ccc(-c4ccoc4)cc23)o1	20.1 µM (active)
O=C(O)c1ccc(-c2noc(-c3ccccc3F)n2)cc1	inactive
COc1ccc(-n2c(C)c(C(C)=O)c3ccccc32)cc1	inactive
O=C(NCc1ccccc1)C1CCN(c2nc(-c3ccc(Br)cc3)cs2)CC1	inactive
N#Cc1cccc(C#N)c1-c1nc2c3ccccc3c3cc(Cl)ccc3c2[nH]1	inactive
CCOC(=O)C1CCN(c2ncc(-c3ccc4c(c3)OCCCO4)s2)CC1	4 µM (active)

Target: Retinaldehyde dehydrogenase 3 (Homo sapiens) (UniProt P47895)
Assay: qHTS for Inhibitors of the Aldehyde Dehydrogenase Family (ALDH1A3) Primary screen (AID 2061315)
Settings: ALDH inhibition qHTS; series mostly up to 56 µM

Structure (SMILES)	Potency
NC(=O)C1CCN(c2ncc(-c3ccc4c(c3)OC(F)(F)O4)s2)CC1	inactive
COc1cccc(C2c3c(ncn(-c4ccccc4-c4ccccc4)c3=N)Oc3ccc4ccccc4c32)c1 (configuration not stated)	inactive
CC(=O)NC(C)c1cc(F)c2cccnc2c1O (configuration not stated)	inactive
Cc1cnc(-c2ccccc2CO)nc1NCC1CCN(c2cccnc2)CC1	inactive
Cc1ccccc1Nc1nc(C#N)nc(NC2CCCC2)n1	inactive
Cc1ccc(S(=O)(=O)Nc2cc(F)ccc2C(=O)Nc2nc(-c3ccccc3)cs2)cc1	inactive
Cc1ccsc1CN(C)c1ncnc2ccc(-c3ccoc3)cc12	inactive
Cc1ccc(CNc2ncnc3ccc(-c4ccoc4)cc23)o1	inactive
COc1ccc(-n2c(C)c(C(C)=O)c3ccccc32)cc1	inactive
O=C(NCc1ccccc1)C1CCN(c2nc(-c3ccc(Br)cc3)cs2)CC1	inactive
N#Cc1cccc(C#N)c1-c1nc2c3ccccc3c3cc(Cl)ccc3c2[nH]1	25.1 µM (active)
